High-throughput results from PubChem.
Pol kappa inh – qHTS for Inhibitors of Polymerase Kappa; Potency, µM (highest dose often 107 µM), hits mostly inhibitors; DNA polymerase kappa (Homo sapiens), Q9UBT6; actives 0.53% (n = 400,000); purified Pol kappa, fluorescent DNA synthesis assay, 10 min
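Enzyme at 10 nM met test compounds for 15 min at room temperature. Substrate addition (50 nM final) began the reaction, which was monitored by fluorescence at 0 and 10 min.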
Pol iota inh – qHTS for Inhibitors of Polymerase Iota. Pol iota fluorescent replication assay, 10 min. actives 1% (n = 390,000). Potency, µM (series often up to 115 µM), actives largely listed as inhibitors
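Fluorescent replication assay read twice, at 0 min and 10 min after adding 50 nM (final) substrate. Enzyme (10 nM) and compounds were first incubated 15 min at room temperature; enzyme-free buffer wells were negative controls.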
POLH inh – qHTS for Inhibitors of Polymerase Eta. AID 588591, 2011. recombinant Pol eta, fluorescent DNA replication assay. DNA polymerase eta (Homo sapiens), Q9Y253. Potency, µM (titrated, usually from 114 µM), actives largely listed as inhibitors. actives 1.2% (n = 390,000)
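Fluorescent replication assay: 50 nM final substrate added after a 15 min room-temperature compound preincubation with 10 nM enzyme. Signal taken at 0 min and again at 10 min.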
ALOX12 inh – Primary qHTS assay for inhibitors of human arachidonate 12S-lipoxygenase (ALOX12): Round 2; actives 1.1% (n = 580,000); Polyunsaturated fatty acid lipoxygenase ALOX12 (Homo sapiens), P18054; Potency, µM (series often up to 108 µM), usual class: inhibitors; purified 12hLO, xylenol orange hydroperoxide absorbance
Target sequence (P18054 whole entry, looked up): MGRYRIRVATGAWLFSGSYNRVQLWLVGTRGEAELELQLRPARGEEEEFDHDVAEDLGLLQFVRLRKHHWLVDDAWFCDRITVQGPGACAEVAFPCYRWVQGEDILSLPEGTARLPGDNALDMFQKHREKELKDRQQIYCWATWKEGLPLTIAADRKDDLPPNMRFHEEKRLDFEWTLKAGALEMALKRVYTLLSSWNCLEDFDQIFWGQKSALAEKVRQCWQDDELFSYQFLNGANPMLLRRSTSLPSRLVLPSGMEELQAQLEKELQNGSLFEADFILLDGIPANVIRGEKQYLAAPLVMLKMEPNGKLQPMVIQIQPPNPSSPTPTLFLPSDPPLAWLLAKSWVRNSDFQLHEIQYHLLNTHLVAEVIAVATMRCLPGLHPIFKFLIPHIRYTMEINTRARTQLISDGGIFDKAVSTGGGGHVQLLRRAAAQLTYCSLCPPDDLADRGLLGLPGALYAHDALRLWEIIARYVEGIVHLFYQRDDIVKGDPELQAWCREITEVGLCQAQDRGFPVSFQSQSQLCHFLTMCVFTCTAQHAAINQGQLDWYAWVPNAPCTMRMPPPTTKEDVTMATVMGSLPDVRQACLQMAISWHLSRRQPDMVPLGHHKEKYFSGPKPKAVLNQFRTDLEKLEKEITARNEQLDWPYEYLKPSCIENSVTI
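Purified human 12hLO at 150 nM in 25 mM Hepes, 0.01% Triton X-100, pH 7.0, preincubated 15 min at room temperature with compound. Reaction started with 40 uM arachidonic acid, 30 min at room temperature. Hydroperoxide measured by Fe-xylenol orange, 573/405 nm absorbance ratio.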
POLB inh – qHTS Assay for Inhibitors of DNA Polymerase Beta; P06746; Pol beta primer extension/strand displacement, fluorescence kinetic; Potency, µM (series often up to 114 µM), most hits filed as inhibitors; actives 1.3% (n = 340,000)
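Kinetic readout of DNA synthesis with strand displacement by Pol beta. Compound and 10 nM enzyme sit 15 min at room temperature; 50 nM substrate starts the reaction, read immediately and at 10 min.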
PI5P4K alpha inh – qHTS for Inhibitors of phosphatidylinositol 5-phosphate 4-kinase (PI5P4K). max response, %. AID 652105, 2013. PI5P4Kalpha enzyme, ADP-Glo luminescence, 60 min; stronger effect = lower value. actives 1.2% (n = 330,000); active = max response of -50% or lower; inconclusive = between -30% and -50%; inactive = -30% or higher; also: value at the top dose of about 77 µM
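Enzyme plus substrate dispensed, test compounds pinned in, then ATP (5 microM final) added. After 60 min at RT, ADP-Glo reagent 1 for 45 min and reagent 2 for 30 min preceded luminescence imaging.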
A number is an active result; i = inactive; ? = inconclusive; nt = no result given; ! = a repeat was not active; [ ] = remark or other dose. Compounds with a hit are over-represented: about 2.9% of the library has one in this group of screens. Unless noted, calls follow the shape of the dose curve; as a rule, active = well fitted inhibition curve with a large enough effect; inconclusive = small, poorly fitted or top-dose-only effect, or another doubt; inactive = no such curve, though single readings can be large or run the other way.

SMILES	Pol kappa inh	Pol iota inh	POLH inh	ALOX12 inh	POLB inh	PI5P4K alpha inh
CCn1cc(CN2CCCC(COc3ccccc3C(=O)N3CCCC3)C2)c2ccccc21 (centres undefined)	nt	nt	nt	i	nt	nt
CC1=NN(c2ccc(N)cc2)C(=O)C1	?	?	?	i	i	i
CCOc1ccc(NC(=O)c2nnn3c2COC(c2ccc(Cl)cc2)C3)cc1 (centres undefined)	nt	nt	nt	45µM	nt	nt
C/C(=N\NC(=O)C1CC1c1ccc(C(C)(C)C)cc1)c1ccc(Cl)cc1 (centres undefined)	nt	nt	nt	i	nt	nt
CC/C(C)=N/Nc1nc2c(c(=O)[nH]c(=O)n2C)n1CCc1ccccc1	i	i	i	i	i	?
Cc1ccc(C(O)CNC(=O)Nc2ccc(C)cc2C)cc1 (centres undefined)	nt	nt	nt	i	nt	nt
N#Cc1c(-c2cccc(Cl)c2)[nH]c(=S)[nH]c1=O	i	i	i	?	i	-77
CN(C)c1ccc(/C=C(\C#N)C(=O)Nc2nc3c(s2)CCN(Cc2ccccc2)C3)cc1	i	20µM	?	i	i	nt
CC(=Nc1ccc(Cl)cc1N)c1c(O)cc(C)oc1=O	nt	nt	nt	35µM	nt	nt
COC(=O)c1cc(=O)c(O)c2c(O)c(O)ccc2c1	1.12µM	nt	nt	nt	nt	nt
CC(=O)c1c(C)[nH]c(-c2csc(-c3cccc(F)c3)n2)c1C	nt	nt	nt	i	nt	nt
O=C(Nc1ccc(S(=O)(=O)Nc2nccs2)cc1)c1cccc(N2C(=O)c3ccccc3C2=O)c1	?	71µM	50µM	i	i	i
COc1ccc(CC(=O)N[C@H]2C[C@@H](c3nc(-c4ccc5ccccc5c4)no3)N(C)C2)cc1	nt	nt	nt	i	nt	nt
O=C(Nc1cccc(F)c1)C1CCCN1C(=O)OCc1ccccc1 (centres undefined)	i	i	i	i	i	i
CCn1nc(C(=O)Nc2cc(Cl)c(N)c(Cl)c2)c2ccccc2c1=O	nt	nt	nt	i	nt	nt
Nc1ncccc1C(=O)OCC(=O)NC1CCCCCC1	i	i	79µM	i	nt	?
O=C(/C=C/c1ccccc1)Nc1cccc(C(=O)O)c1	i	i	i	i	i	i
O=C(O)/C(=C\c1ccc(Br)cc1)c1ccc(S(=O)(=O)N2CCCCC2)s1	i	?	?	?	28µM	i
COc1cc(NC2c3ccccc3C(=O)N2c2ccccc2C)cc(OC)c1OC (centres undefined)	nt	nt	nt	i	nt	nt
Cc1ccc2nc(N3C(=O)C(O)=C(C(=O)c4ccc(C)o4)C3c3cccc(O)c3)sc2c1 (centres undefined)	i	?	i	13µM!	?	-58
CCOc1cc2c(C#N)c(N(CC)CC)nc(N)c2c(N)n1	i	10µM	i	i	nt	i
Cc1cc(C)cc(NC(=O)Cn2nnc(C(=O)NCc3ccc4c(c3)OCO4)c2N)c1	?	?	?	i	?	i
Cc1cc(Cl)ccc1-c1nc(NCc2ccccc2)nc2ccsc12	nt	nt	nt	40µM	nt	i
Cc1ccc(-c2ccccc2CN)cc1Cl	nt	nt	nt	i[12.5 µM]	nt	nt
CCC(=O)OCCNc1cc(Sc2nc3ccccc3[nH]2)c2nonc2c1[N+](=O)[O-]	i	?	?	?	i	-56
SMILES	Pol kappa inh	Pol iota inh	POLH inh	ALOX12 inh	POLB inh	PI5P4K alpha inh
Cc1c(C#N)c(O)[nH]c(=O)c1N=Nc1ccc(Br)cc1C(=O)O	i	i	?	i	i	-59
CCCNc1ccc(F)cc1	nt	nt	nt	i	nt	nt
Cc1nc(Oc2ccc(F)cc2)c2c3c(sc2n1)CCCC3	nt	nt	nt	i	nt	nt
N#Cc1c(N)n[nH]c1CCCNC(=O)NC(c1ccccc1)C1CC1 (centres undefined)	nt	nt	nt	i	nt	nt
O=c1c(O[C@@H]2O[C@H](CO)[C@@H](O)[C@H](O)[C@H]2O)c(-c2ccc(O)cc2)oc2cc(O)cc(O)c12	i	?	i	nt	nt	i
COc1ccc(C2CC(=O)N3CN(c4ccccc4F)CSC3=C2C#N)cc1OC (centres undefined)	?	?	i	?	i	-84
CN1CCOc2c(C(=O)NCc3cccnc3)cc(-c3cccc4[nH]ccc34)cc21	nt	nt	nt	i	nt	nt
O=c1[nH]c2ccc(-c3csc(NC4CC4)n3)cc2[nH]1	nt	nt	nt	18µM	nt	nt
C/C(=N/Nc1ccc(S(N)(=O)=O)cc1[N+](=O)[O-])c1ccccc1Br	nt	nt	nt	35µM	nt	nt
Cc1ccc(NC(=O)C2CCCN2C(=O)OCc2ccccc2)cc1F (centres undefined)	79µM	?	i	i	i	i
O=C1Cc2cc(S(=O)(=O)N3CCNCC3)ccc2N1	i	31.6µM	?	i	nt	i
CC(C)c1ccc(CN2C(=O)C(n3ccc4ccccc43)c3cc(Cl)ccc32)cc1 (centres undefined)	nt	nt	nt	10µM	nt	nt
COc1cc(NC(=O)Nc2cccc(-c3ccc(N4CCOCC4)nn3)c2)cc(OC)c1	nt	nt	nt	i	nt	nt
O=C(O)c1ccc2c(c1)C1C=CCC1C(c1cc3c(cc1Br)OCO3)N2 (centres undefined)	i	?	i	?	i	i
CCOC(=O)c1cnc(Nc2cccc(F)c2)c2ccccc12	nt	nt	nt	i	nt	nt
C=CCOc1ccc(/C=C\c2nc(O)c([N+](=O)[O-])c(=O)[nH]2)cc1OCC	i	?	20µM	?	i	-55
CCCC[C@]12Cc3ccccc3C(O1)c1c(cc(-c3ccccc3)oc1=O)O2	nt	nt	nt	nt	3.55µM	nt
CCCOc1cc(O)c2c(=O)cc(-c3ccccc3)oc2c1	nt	nt	nt	i	nt	nt
Cc1oc2cc(OCC(=O)NC(C)c3cccs3)ccc2c(=O)c1Oc1ccccc1 (centres undefined)	nt	nt	nt	i	nt	nt
CC(=O)N1CCN(C(=O)CCc2nc3sc4c(c3c(=O)[nH]2)CCCC4)CC1	i	i	i	i	i	i
CSc1ccc(C2C3=C(CCCC3=O)OC3=C2C(=O)CCC3)cc1	nt	nt	nt	i	nt	nt
CCCN(CC(=O)Nc1ccccc1OC)C(=O)c1cc(-c2ccccc2)nn1-c1ccccc1	i	i	i	45µM	nt	i
N#Cc1ccccc1Cn1c(=O)n(CCCC(=O)NCc2ccccc2Cl)c(=O)c2ccccc21	i	89µM	i	i	i	nt
COc1cc(CNC(=O)CCCc2cccs2)ccc1OCc1cccnc1	nt	nt	nt	i	nt	nt
COc1cc([N+](=O)[O-])cc(/C=N/NC(=O)c2ccc(C)nc2)c1O	i	?	?	?	i	i
COc1cccc(N2C(=O)NC(=NC3CCCC3)C23CCCN(CC2CCCCC2)C3)c1 (centres undefined)	nt	nt	nt	79µM	nt	nt
O=C(COC(=O)c1ccccn1)NC1CCCCC1	i	i	i	?	i	i
CC(C)=CCC12Oc3cc(O)ccc3C1(O)Oc1cc(O)c([C@H]3C=C(C)CC(c4ccc(O)cc4O)[C@H]3C(=O)c3ccc(O)cc3O)c(O)c1C2=O (some centres undefined)	?	?	?	nt	nt	-92
NCCCCn1ccnc1	nt	nt	nt	i	nt	nt
